# Results: article PMC9911399, “Two distinct binding modes provide the RNA-binding protein RbFox with extraordinary sequence specificity”
# Substitutions are numbered along the chain they refer to; changes in the protein carry UniProt numbers. The full ranking holds about 16,000 sequences; the median of “ka relative to ugcaugu” is about 0.096, and the highest 2% start at about 0.35. This excerpt belongs to a sample that is enriched for the highest values.
# T1: RBFOX1 RRM RbFoxmut (Fox-RRM*) (Homo sapiens, UniProt Q9NWB1 109-208, R118D;E147R;N151S;E152T)
# T1 sequence: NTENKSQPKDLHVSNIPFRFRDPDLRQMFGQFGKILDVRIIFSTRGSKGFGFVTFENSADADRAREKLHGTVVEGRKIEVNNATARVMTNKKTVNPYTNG
# B1: ACGUGUG (DNA:RNA)
# RNA: GGGAGACCGGAAUUCAGAUUGUCCACGUGUGUUAAAUCCCGUCGUAGCCACCA
# DNA 1: CAATCTGAATTCCGGTCTCCC
# DNA 2: TGGTGGCTACGACGGGATT
# B2: CCCUACC (DNA:RNA)
# RNA: B1 RNA with A25C, G27C, G29A, U30C, G31C
# DNA 1: CAATCTGAATTCCGGTCTCCC
# DNA 2: TGGTGGCTACGACGGGATT
# B3: UAUCCCC (DNA:RNA)
# RNA: GGGAGACCGGAAUUCAGAUUGUCCUAUCCCCUUAAAUCCCGUCGUAGCCACCA
# DNA 1: CAATCTGAATTCCGGTCTCCC
# DNA 2: TGGTGGCTACGACGGGATT
# B4: AUUUAGC (DNA:RNA)
# RNA: B1 RNA with C26U, G27U, G29A, U30G, G31C
# DNA 1: CAATCTGAATTCCGGTCTCCC
# DNA 2: TGGTGGCTACGACGGGATT
# B5: CCCGUAG (DNA:RNA)
# RNA: B1 RNA with A25C, G27C, U28G, G29U, U30A
# DNA 1: CAATCTGAATTCCGGTCTCCC
# DNA 2: TGGTGGCTACGACGGGATT
# B6: CCUGGAG (DNA:RNA)
# RNA: B1 RNA with A25C, G27U, U28G, U30A
# DNA 1: CAATCTGAATTCCGGTCTCCC
# DNA 2: TGGTGGCTACGACGGGATT
# B7: GCAGUAG (DNA:RNA)
# RNA: B1 RNA with A25G, G27A, U28G, G29U, U30A
# DNA 1: CAATCTGAATTCCGGTCTCCC
# DNA 2: TGGTGGCTACGACGGGATT
# B8: CAGGUCU (DNA:RNA)
# RNA: B3 RNA with U25C, U27G, C28G, C29U, C31U
# DNA 1: CAATCTGAATTCCGGTCTCCC
# DNA 2: TGGTGGCTACGACGGGATT
# B9: CAUUAAC (DNA:RNA)
# RNA: B3 RNA with U25C, C28U, C29A, C30A
# DNA 1: CAATCTGAATTCCGGTCTCCC
# DNA 2: TGGTGGCTACGACGGGATT
# B10: GUCCUGC (DNA:RNA)
# RNA: B3 RNA with U25G, A26U, U27C, C29U, C30G
# DNA 1: CAATCTGAATTCCGGTCTCCC
# DNA 2: TGGTGGCTACGACGGGATT
# B11: UGCAUCC (DNA:RNA)
# RNA: B3 RNA with A26G, U27C, C28A, C29U
# DNA 1: CAATCTGAATTCCGGTCTCCC
# DNA 2: TGGTGGCTACGACGGGATT
# B12: UGCACCC (DNA:RNA)
# RNA: B3 RNA with A26G, U27C, C28A
# DNA 1: CAATCTGAATTCCGGTCTCCC
# DNA 2: TGGTGGCTACGACGGGATT
# B13: UUCAUGC (DNA:RNA)
# RNA: B3 RNA with A26U, U27C, C28A, C29U, C30G
# DNA 1: CAATCTGAATTCCGGTCTCCC
# DNA 2: TGGTGGCTACGACGGGATT
# B14: UGCAUAG (DNA:RNA)
# RNA: B1 RNA with A25U, C26G, G27C, U28A, G29U, U30A
# DNA 1: CAATCTGAATTCCGGTCTCCC
# DNA 2: TGGTGGCTACGACGGGATT
# B15: UGCAUAC (DNA:RNA)
# RNA: B3 RNA with A26G, U27C, C28A, C29U, C30A
# DNA 1: CAATCTGAATTCCGGTCTCCC
# DNA 2: TGGTGGCTACGACGGGATT
# B16: UGCAUUG (DNA:RNA)
# RNA: B1 RNA with A25U, C26G, G27C, U28A, G29U
# DNA 1: CAATCTGAATTCCGGTCTCCC
# DNA 2: TGGTGGCTACGACGGGATT
# B17: UGCGUCC (DNA:RNA)
# RNA: B3 RNA with A26G, U27C, C28G, C29U
# DNA 1: CAATCTGAATTCCGGTCTCCC
# DNA 2: TGGTGGCTACGACGGGATT
# B18: UGCAUGC (DNA:RNA)
# RNA: B3 RNA with A26G, U27C, C28A, C29U, C30G
# DNA 1: CAATCTGAATTCCGGTCTCCC
# DNA 2: TGGTGGCTACGACGGGATT
# B19: UGCAUUC (DNA:RNA)
# RNA: B3 RNA with A26G, U27C, C28A, C29U, C30U
# DNA 1: CAATCTGAATTCCGGTCTCCC
# DNA 2: TGGTGGCTACGACGGGATT
# B20: UGCAUCG (DNA:RNA)
# RNA: B3 RNA with A26G, U27C, C28A, C29U, C31G
# DNA 1: CAATCTGAATTCCGGTCTCCC
# DNA 2: TGGTGGCTACGACGGGATT
# B21: UGCUGCA (DNA:RNA)
# RNA: B1 RNA with A25U, C26G, G27C, U30C, G31A
# DNA 1: CAATCTGAATTCCGGTCTCCC
# DNA 2: TGGTGGCTACGACGGGATT
# B22: AACCCAG (DNA:RNA)
# RNA: B3 RNA with U25A, U27C, C30A, C31G
# DNA 1: CAATCTGAATTCCGGTCTCCC
# DNA 2: TGGTGGCTACGACGGGATT
# B23: CCAAUCA (DNA:RNA)
# RNA: B1 RNA with A25C, G27A, U28A, G29U, U30C, G31A
# DNA 1: CAATCTGAATTCCGGTCTCCC
# DNA 2: TGGTGGCTACGACGGGATT
# B24: UCAGUGG (DNA:RNA)
# RNA: B1 RNA with A25U, G27A, U28G, G29U, U30G
# DNA 1: CAATCTGAATTCCGGTCTCCC
# DNA 2: TGGTGGCTACGACGGGATT
# B25: AGUUGAG (DNA:RNA)
# RNA: B1 RNA with C26G, G27U, U30A
# DNA 1: CAATCTGAATTCCGGTCTCCC
# DNA 2: TGGTGGCTACGACGGGATT
# B26: AUAGCCG (DNA:RNA)
# RNA: B1 RNA with C26U, G27A, U28G, G29C, U30C
# DNA 1: CAATCTGAATTCCGGTCTCCC
# DNA 2: TGGTGGCTACGACGGGATT
# B27: AAGUGAG (DNA:RNA)
# RNA: B1 RNA with C26A, U30A
# DNA 1: CAATCTGAATTCCGGTCTCCC
# DNA 2: TGGTGGCTACGACGGGATT
# B28: UGCAUAA (DNA:RNA)
# RNA: B3 RNA with A26G, U27C, C28A, C29U, C30A, C31A
# DNA 1: CAATCTGAATTCCGGTCTCCC
# DNA 2: TGGTGGCTACGACGGGATT
# B29: UCCUGCA (DNA:RNA)
# RNA: B1 RNA with A25U, G27C, U30C, G31A
# DNA 1: CAATCTGAATTCCGGTCTCCC
# DNA 2: TGGTGGCTACGACGGGATT
# B30: UGCAUGA (DNA:RNA)
# RNA: B3 RNA with A26G, U27C, C28A, C29U, C30G, C31A
# DNA 1: CAATCTGAATTCCGGTCTCCC
# DNA 2: TGGTGGCTACGACGGGATT
# B31: UGCAUUA (DNA:RNA)
# RNA: B1 RNA with A25U, C26G, G27C, U28A, G29U, G31A
# DNA 1: CAATCTGAATTCCGGTCTCCC
# DNA 2: TGGTGGCTACGACGGGATT
# B32: UGCGUGG (DNA:RNA)
# RNA: B1 RNA with A25U, C26G, G27C, U28G, G29U, U30G
# DNA 1: CAATCTGAATTCCGGTCTCCC
# DNA 2: TGGTGGCTACGACGGGATT
# B33: UGCAUGG (DNA:RNA)
# RNA: B1 RNA with A25U, C26G, G27C, U28A, G29U, U30G
# DNA 1: CAATCTGAATTCCGGTCTCCC
# DNA 2: TGGTGGCTACGACGGGATT
# B34: UGCAUCA (DNA:RNA)
# RNA: B3 RNA with A26G, U27C, C28A, C29U, C31A
# DNA 1: CAATCTGAATTCCGGTCTCCC
# DNA 2: TGGTGGCTACGACGGGATT
# B35: UGCCUGG (DNA:RNA)
# RNA: B3 RNA with A26G, U27C, C29U, C30G, C31G
# DNA 1: CAATCTGAATTCCGGTCTCCC
# DNA 2: TGGTGGCTACGACGGGATT
# B36: UGCGUCA (DNA:RNA)
# RNA: B3 RNA with A26G, U27C, C28G, C29U, C31A
# DNA 1: CAATCTGAATTCCGGTCTCCC
# DNA 2: TGGTGGCTACGACGGGATT
# Biological target: T1, RBFOX1 RRM RbFoxmut (Fox-RRM*)
# Assay: EMSA; HiTS-Eq, 1 nM pool, 10 min; buffer printed only for the single-RNA assays: 10 mM Tris pH 7.5, 150 mM NaCl, 3.4 mM EDTA, 0.001% NP-40, 30 C
# Conditions: tags: His6 N-terminal (pET28a); label: 5' 32P
# Method in brief: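 Purified RbFox RRM, wild type or mutant, was incubated for 10 min in 50 µL with 1 nM of a 5′-radiolabelled RNA pool carrying 7 randomized nucleotides, whose flanks were annealed to DNA oligonucleotides, over a series of increasing protein concentrations. Unbound RNA was resolved on 8% native PAGE, cut out, reverse-transcribed, barcoded by PCR and sequenced on an Illumina HiSeq 2500. Relative association constants were derived from changes in read counts for each RNA species versus the control reaction and normalised to the cognate motif.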
row,Binder,binding signal
1,B1,0.203 KA relative to UGCAUGU
2,B2,0.0909 KA relative to UGCAUGU
3,B3,0.0611 KA relative to UGCAUGU
4,B4,0.134 KA relative to UGCAUGU
5,B5,0.101 KA relative to UGCAUGU
6,B6,0.113 KA relative to UGCAUGU
7,B7,0.122 KA relative to UGCAUGU
8,B8,0.0783 KA relative to UGCAUGU
9,B9,0.113 KA relative to UGCAUGU
10,B10,0.104 KA relative to UGCAUGU
11,B11,0.421 KA relative to UGCAUGU
12,B12,0.127 KA relative to UGCAUGU
13,B13,0.13 KA relative to UGCAUGU
14,B14,0.146 KA relative to UGCAUGU
15,B15,0.161 KA relative to UGCAUGU
16,B16,0.494 KA relative to UGCAUGU
17,B17,0.091 KA relative to UGCAUGU
18,B18,1.29 KA relative to UGCAUGU

row,Binder,binding signal
1,B19,0.13 KA relative to UGCAUGU
2,B20,0.922 KA relative to UGCAUGU
3,B21,0.251 KA relative to UGCAUGU
4,B22,0.0936 KA relative to UGCAUGU
5,B23,0.0737 KA relative to UGCAUGU
6,B24,0.101 KA relative to UGCAUGU
7,B25,0.133 KA relative to UGCAUGU
8,B26,0.119 KA relative to UGCAUGU
9,B27,0.137 KA relative to UGCAUGU
10,B28,0.146 KA relative to UGCAUGU
11,B29,0.24 KA relative to UGCAUGU
12,B30,0.692 KA relative to UGCAUGU
13,B31,0.163 KA relative to UGCAUGU
14,B32,0.138 KA relative to UGCAUGU
15,B33,0.935 KA relative to UGCAUGU
16,B34,0.565 KA relative to UGCAUGU
17,B35,0.233 KA relative to UGCAUGU
18,B36,0.155 KA relative to UGCAUGU
